# Assay results: PubChem BioAssay (Tox21)
# Inconclusive results are not listed. Entries that show only a call come without a potency. Activity calls are given as the source filed them. The call rests on the fitted dose curve; in most records, active means well fitted curve in the direction sought with a large enough effect in the repeat runs; inconclusive means weak or mixed curves; inactive means no such curve, though single readings can be large; an effect the other way counts as inactive or inconclusive.
# Legend:
# [1] = target: Cytochrome P450 2C19 (Homo sapiens) (UniProt P33261); experiment: Cytochrome P450 Family 2 Subfamily C Member 19 (CYP2C19) small molecule antagonists: luciferase reporter qHTS assay (AID 1671197); conditions: P450-Glo CYP2C19 enzyme, luciferin luminescence, 1 h; series mostly up to 52.9 µM; further: nearly all actives have a fitted effect of over 65% in size; further: potency means the concentration at half of the fitted maximal effect
# Chain of Cytochrome P450 2C19 (Homo sapiens) (P33261 whole entry, looked up): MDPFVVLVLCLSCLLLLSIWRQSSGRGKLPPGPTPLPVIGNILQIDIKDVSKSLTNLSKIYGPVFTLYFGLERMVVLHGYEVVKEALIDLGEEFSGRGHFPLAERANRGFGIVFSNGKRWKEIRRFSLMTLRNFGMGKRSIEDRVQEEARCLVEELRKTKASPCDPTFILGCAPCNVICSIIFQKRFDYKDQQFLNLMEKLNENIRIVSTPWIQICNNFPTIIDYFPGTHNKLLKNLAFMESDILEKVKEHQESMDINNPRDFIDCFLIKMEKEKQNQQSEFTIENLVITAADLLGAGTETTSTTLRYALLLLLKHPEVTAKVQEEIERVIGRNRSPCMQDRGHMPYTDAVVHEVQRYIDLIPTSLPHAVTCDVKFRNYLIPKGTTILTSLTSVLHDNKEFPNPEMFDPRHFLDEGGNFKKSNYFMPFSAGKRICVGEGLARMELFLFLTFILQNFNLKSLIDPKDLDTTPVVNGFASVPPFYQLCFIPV
# Outline: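 Relative luminescence units recorded 20 min after the detection reagent stopped a 1 h, 37C CYP2C19 reaction on proluciferin substrate, which was started by NADPH regeneration following 10 min room-temperature compound preincubation; ketoconazole positive control.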
# [2] = target: Cytochrome P450 2C9 (Homo sapiens) (UniProt P11712); experiment: Cytochrome P450 Family 2 Subfamily C Member 9 (CYP2C9) small molecule antagonists: luciferase reporter qHTS assay (AID 1671198); conditions: P450-Glo CYP2C9 enzyme assay, luciferin luminescence; series mostly up to 115 µM; further: nearly all actives have a fitted effect of over 50% in size; further: potency means the concentration at half of the fitted maximal effect
# Chain of Cytochrome P450 2C9 (Homo sapiens) (P11712 whole entry, looked up): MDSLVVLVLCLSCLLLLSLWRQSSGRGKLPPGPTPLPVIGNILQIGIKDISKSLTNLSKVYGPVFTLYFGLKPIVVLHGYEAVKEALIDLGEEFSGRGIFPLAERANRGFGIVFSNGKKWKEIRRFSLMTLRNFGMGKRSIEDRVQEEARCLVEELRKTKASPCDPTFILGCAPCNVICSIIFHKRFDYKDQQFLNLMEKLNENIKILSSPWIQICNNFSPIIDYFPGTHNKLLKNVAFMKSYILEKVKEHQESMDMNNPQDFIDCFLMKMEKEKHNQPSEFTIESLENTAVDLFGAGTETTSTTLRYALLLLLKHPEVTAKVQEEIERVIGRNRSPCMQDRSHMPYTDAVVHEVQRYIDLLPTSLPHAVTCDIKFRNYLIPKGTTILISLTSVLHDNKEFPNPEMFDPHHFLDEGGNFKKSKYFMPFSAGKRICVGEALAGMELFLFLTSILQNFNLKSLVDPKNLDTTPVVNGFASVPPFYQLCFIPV
# Outline: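 Enzyme-substrate mix preincubated with compound 10 min at room temperature; reaction started with NADPH regeneration solution, 1 h 37C. Luminescent luciferin product read after 20 min detection reagent.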
# [3] = target: Cytochrome P450 1A2 (Homo sapiens) (UniProt P05177); experiment: Cytochrome P450 Family 1 Subfamily A Member 2 (CYP1A2) small molecule antagonists: luciferase reporter qHTS assay (AID 1671199); conditions: P450-Glo CYP1A2 enzyme, luciferin luminescence, 1 h; series mostly up to 53 µM; further: potency means the concentration at half of the fitted maximal effect; nearly all actives have a fitted effect of over 50% in size
# Chain of Cytochrome P450 1A2 (Homo sapiens) (P05177 whole entry, looked up): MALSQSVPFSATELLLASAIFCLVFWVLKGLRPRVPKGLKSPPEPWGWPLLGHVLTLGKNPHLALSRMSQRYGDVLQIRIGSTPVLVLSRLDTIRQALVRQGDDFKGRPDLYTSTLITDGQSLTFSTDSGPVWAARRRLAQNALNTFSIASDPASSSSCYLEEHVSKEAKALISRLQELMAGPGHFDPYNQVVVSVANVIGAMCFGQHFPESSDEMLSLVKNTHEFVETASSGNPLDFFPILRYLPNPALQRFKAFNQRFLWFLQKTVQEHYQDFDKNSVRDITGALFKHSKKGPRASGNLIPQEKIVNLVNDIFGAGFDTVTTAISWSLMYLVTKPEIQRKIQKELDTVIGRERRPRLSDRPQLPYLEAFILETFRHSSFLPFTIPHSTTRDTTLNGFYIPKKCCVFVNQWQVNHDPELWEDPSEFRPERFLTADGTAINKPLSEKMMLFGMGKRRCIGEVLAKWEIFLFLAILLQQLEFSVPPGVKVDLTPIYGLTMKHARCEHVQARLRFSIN
# Outline: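 Read-out is luminescence from luciferin detection reagent (20 min) proportional to CYP1A2 activity; compounds in DMSO preincubated 10 min with enzyme and proluciferin substrate, then NADPH regeneration solution, 1 h, room temperature.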
# [4] = target: Voltage-gated inwardly rectifying potassium channel KCNH2 (Homo sapiens) (UniProt Q12809); experiment: Human Ether-a-go-go-Related Gene (hERG) channel small molecule antagonists: fluorescence cell-based qHTS assay (AID 1671200); conditions: hERG-U2OS cells, FluxOR thallium flux fluorescence; series mostly up to 76.8 µM;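 further: hERG-expressing U2OS cells given a thallium stimulus after FluxOR II dye loading; nearly all actives have a fitted effect of over 50% in size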
# Chain of Voltage-gated inwardly rectifying potassium channel KCNH2 (Homo sapiens) (Q12809 whole entry, looked up): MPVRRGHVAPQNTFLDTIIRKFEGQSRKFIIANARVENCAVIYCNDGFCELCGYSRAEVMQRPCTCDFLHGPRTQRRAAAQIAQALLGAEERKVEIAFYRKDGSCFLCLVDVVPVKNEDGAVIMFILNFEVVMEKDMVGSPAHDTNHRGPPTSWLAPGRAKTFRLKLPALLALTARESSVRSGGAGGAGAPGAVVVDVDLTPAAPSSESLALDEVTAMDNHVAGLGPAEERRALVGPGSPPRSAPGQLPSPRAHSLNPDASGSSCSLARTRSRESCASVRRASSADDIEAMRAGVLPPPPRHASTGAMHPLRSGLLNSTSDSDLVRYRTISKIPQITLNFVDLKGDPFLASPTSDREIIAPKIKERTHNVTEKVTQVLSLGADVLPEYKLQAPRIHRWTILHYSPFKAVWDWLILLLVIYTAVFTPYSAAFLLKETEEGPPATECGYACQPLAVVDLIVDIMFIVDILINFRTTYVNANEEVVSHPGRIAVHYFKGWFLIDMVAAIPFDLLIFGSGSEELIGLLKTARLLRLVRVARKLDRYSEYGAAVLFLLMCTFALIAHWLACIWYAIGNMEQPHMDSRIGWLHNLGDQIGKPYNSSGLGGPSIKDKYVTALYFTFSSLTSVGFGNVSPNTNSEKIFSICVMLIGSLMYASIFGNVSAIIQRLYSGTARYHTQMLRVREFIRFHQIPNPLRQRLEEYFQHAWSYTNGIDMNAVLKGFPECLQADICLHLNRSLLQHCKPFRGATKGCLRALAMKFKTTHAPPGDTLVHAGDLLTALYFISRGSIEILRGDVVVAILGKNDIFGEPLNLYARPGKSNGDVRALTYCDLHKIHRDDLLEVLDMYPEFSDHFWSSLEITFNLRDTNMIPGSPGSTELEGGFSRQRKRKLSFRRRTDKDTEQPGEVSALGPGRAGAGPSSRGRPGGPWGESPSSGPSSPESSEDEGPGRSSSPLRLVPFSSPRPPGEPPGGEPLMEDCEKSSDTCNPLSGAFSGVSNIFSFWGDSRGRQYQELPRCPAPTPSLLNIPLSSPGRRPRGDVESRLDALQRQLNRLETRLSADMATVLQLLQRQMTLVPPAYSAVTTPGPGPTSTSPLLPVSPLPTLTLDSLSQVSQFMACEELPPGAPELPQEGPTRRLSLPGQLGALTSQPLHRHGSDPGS
# Outline: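 hERG-U2OS cells plated overnight at 37 C, loaded with FluxOR II dye 1 h at RT in dark; after 10 min, thallium stimulus added. Fluorescence (480/540 nm) read kinetically for 2 min at 1 s intervals.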
# [5] = target: Cytochrome P450 3A4 (Homo sapiens) (UniProt P08684); experiment: Cytochrome P450 Family 3 Subfamily A Member 4 (CYP3A4) small molecule antagonists: luciferase reporter qHTS assay (AID 1671201); conditions: P450-Glo CYP3A4 enzyme, luciferin luminescence, 1 h; series mostly up to 115 µM; further: nearly all actives have a fitted effect of over 50% in size
# Chain of Cytochrome P450 3A4 (Homo sapiens) (P08684 whole entry, looked up): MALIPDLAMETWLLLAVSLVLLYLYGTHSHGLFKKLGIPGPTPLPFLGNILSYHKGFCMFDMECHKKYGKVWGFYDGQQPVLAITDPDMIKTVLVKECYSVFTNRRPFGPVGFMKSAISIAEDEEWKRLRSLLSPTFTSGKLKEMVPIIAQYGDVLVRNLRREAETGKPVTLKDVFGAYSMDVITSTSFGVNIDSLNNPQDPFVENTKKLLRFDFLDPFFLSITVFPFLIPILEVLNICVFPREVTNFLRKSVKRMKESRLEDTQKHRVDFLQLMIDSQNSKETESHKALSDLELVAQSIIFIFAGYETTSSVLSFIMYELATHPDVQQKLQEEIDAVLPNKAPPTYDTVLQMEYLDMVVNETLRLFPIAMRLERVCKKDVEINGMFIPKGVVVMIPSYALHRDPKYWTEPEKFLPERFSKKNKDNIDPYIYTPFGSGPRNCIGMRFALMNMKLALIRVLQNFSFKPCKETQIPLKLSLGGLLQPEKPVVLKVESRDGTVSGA
# Outline: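 P450-Glo CYP3A4 luminescent assay: compounds preincubated 10 min at room temperature with enzyme and proluciferin substrate, NADPH regeneration added, 1 h room-temperature reaction, stopped with luciferin detection reagent; luminescence read after 20 min. Ketoconazole positive control.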
SMILES,Potency [1],Potency [2],Potency [3],Potency [4],Potency [5]
O=C(O)c1ccccc1OP(=O)(O)O,inactive,inactive,27.5 µM (active),inactive,inactive
CCOC(=O)c1c(C)n(C)c2ccc(O)cc12,7.76 µM (active),,0.512 µM (active),inactive,
Brc1c(NC2=NCCN2)ccc2nccnc12,,,,inactive,
CO/N=C(/C(=O)N[C@@H]1C(=O)N2C(C(=O)OCOC(=O)C(C)(C)C)=C(C)CS[C@H]12)c1csc(N)n1,,11 µM (active),,inactive,
